Source: PubChem BioAssay (National Center for Advancing Translational Sciences (NCATS))
Most compounds without a hit are left out; they make up all but 2.6% or so of the library.
SKOV3 invasion: blocks SKOV3ip1 adhesion and invasion in omental model | SKOV3ip1-GFP adhesion/invasion on 3D omental model, fluorescence | Potency, µM (titrated, usually from 45.8 µM), for the others: top-dose activity change, negative = inhibition, most hits filed as inhibitors | 46,000 tested, 0.1% active | AID 1963576;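 note: potency is the fitted concentration of half-maximal effect; plate controls were DMSO wells for no effect and tomatine positive control wells for full effect; nearly all actives have a fitted effect of over 65% in size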
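qHTS, 4-pt dose (0.36-46 umol/L); SKOV3ip1-GFP, 1,200 cells/well, no FBS; primary omental fibroblast/mesothelial co-culture 48 h pre-grown; 2 h RT + 16 h 37 C; PBS wash, 4% PFA; GFP count 488/509 nm.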
mTORC1 inh: inhibitors of mTORC1 signaling in Tsc2-/- p53-/- MEF cells | Tsc2-/- p53-/- MEF, phospho-rpS6 immunofluorescence/PI, 24 h | Potency, µM (series often up to 38.3 µM), for inactives: at the highest dose activity change, negative = inhibition, hits mostly inhibitors | 44,000 tested, 0.78% active | AID 493208;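 note: potency is the fitted concentration of half-maximal effect; plate controls were DMSO for no effect and rapamycin for full effect; nearly all actives have a fitted effect of over 50% in size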
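Readout is phospho-S6 Alexa 488 signal normalized to PI per well, reported as % active cells with thresholds set from rapamycin (7.5 nM) and DMSO controls. Cells: Tsc2-/-, p53-/- MEFs, 24 hrs compound at 37 C; PI cell number serves as viability.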
S16 viability: S16 Schwann cell cytotoxicity; Potency, µM (highest dose often 57.5 µM), inactives show at the highest dose activity change, negative = cytotoxicity, hits mostly cytotoxic; 43,000 tested, 0.48% active; S16 Pmp22-F2sN Schwann cells viability, CellTiter-Glo, 24 h; note: potency is the fitted concentration of half-maximal effect; % is set by controls: 0 for no effect and ±100 for the full control effect; nearly all actives have a fitted effect of over 65% in size
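Rat S16 Schwann reporter line, 24 h treatment with library compounds delivered at 23 nL per well. Cell viability by CellTiter-Glo luminescence.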
PMP22 txn: modulators of PMP22 gene transcription in S16 Schwann cells. S16 Pmp22-F2sN Schwann cells (luciferase reporters placed in the Pmp22 gene), FLuc/NLuc coincidence luminescence, 24 h. Potency, µM (highest dose often 57.5 µM), for inactives: top-dose activity change, negative = inhibition, hits mostly inhibitors. 43,000 tested, 2% active. AID 1508649; active = clear falling dose curves in both reporters; inconclusive = both reporters move, but less clearly or upward; inactive = either reporter flat; the % is the NLuc reporter signal; note: potency is the fitted concentration of half-maximal effect; % is set by controls: 0 for no effect and ±100 for the full control effect
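Luminescent read-out of sequential FLuc and NLuc signals from a reporter embedded in the Pmp22 3' UTR of S16 Schwann cells, taken after 24 h compound exposure at 37C; compounds reducing both signals score as inhibitors of expression.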
NLuc sat counter: NanoLuc enzyme inhibition artifact for PMP22 screen. Potency, µM (titrated, usually from 57.5 µM), inactives show at the top dose activity change, negative = inhibition, actives largely listed as inhibitors. 690 tested, 4% active. shares compounds with PMP22 txn. Secreted NLuc enzyme (filtered S16 cell medium), Nano-Glo luminescence; note: potency is the fitted concentration of half-maximal effect; % is set by controls: 0 for no effect and ±100 for the full control effect
NLuc Km counter: NanoLuc inhibition at Km substrate, PMP22 artifact check. shares compounds with PMP22 txn. secreted NLuc enzyme, coelenterazine luminescence, Km conditions. 690 tested, 5% active. Potency, µM (top dose mostly 57.5 µM), for the others: at the highest dose activity change, negative = inhibition, usual class: inhibitors. AID 1508639; note: potency is the fitted concentration of half-maximal effect; % is set by controls: 0 for no effect and ±100 for the full control effect
FLuc ctr PMP22: firefly luciferase enzyme inhibition artifact for PMP22 screen. Potency, µM (series often up to 57.5 µM), for the others: at the top dose activity, negative = inhibition, actives largely listed as inhibitors. AID 1508640. 690 tested, under 10 active. purified P. pyralis FLuc, luminescence, 10 min. shares compounds with PMP22 txn; note: % of control where 0% means no effect
Target sequence (P08659 whole entry, looked up): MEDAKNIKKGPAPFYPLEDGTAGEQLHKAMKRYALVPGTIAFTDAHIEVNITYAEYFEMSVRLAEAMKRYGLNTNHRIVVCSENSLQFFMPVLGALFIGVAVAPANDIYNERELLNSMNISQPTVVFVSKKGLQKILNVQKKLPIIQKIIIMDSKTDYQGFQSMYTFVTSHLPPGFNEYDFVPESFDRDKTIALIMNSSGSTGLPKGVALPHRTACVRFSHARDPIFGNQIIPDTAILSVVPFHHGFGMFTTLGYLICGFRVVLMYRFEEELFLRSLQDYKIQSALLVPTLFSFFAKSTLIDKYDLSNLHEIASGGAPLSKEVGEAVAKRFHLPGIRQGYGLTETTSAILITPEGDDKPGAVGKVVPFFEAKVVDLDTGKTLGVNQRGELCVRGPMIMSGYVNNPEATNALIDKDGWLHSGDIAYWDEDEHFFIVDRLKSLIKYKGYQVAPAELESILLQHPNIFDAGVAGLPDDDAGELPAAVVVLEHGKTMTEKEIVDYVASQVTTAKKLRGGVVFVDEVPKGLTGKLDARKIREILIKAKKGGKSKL
S16 F2sN tox cnf: S16 Schwann cell cytotoxicity, confirmatory; 690 tested, 7% active; AID 1508641; S16 Schwann cells viability, CellTiter-Glo ATP luminescence, 24 h; Potency, µM (top dose mostly 57.5 µM), inactives show at the highest dose activity change, negative = viability loss, usual class: cytotoxic; shares compounds with PMP22 txn; note: potency is the fitted concentration of half-maximal effect; % is set by controls: 0 for no effect and ±100 for the full control effect
PMP22 txn conf: confirmation of modulators of PMP22 gene transcription in S16 cells | shares compounds with PMP22 txn | S16 Schwann cells Pmp22-F2sN, dual luciferase, 24 h | Potency, µM (series often up to 57.5 µM), inactives show top-dose activity change, negative = inhibition, actives largely listed as inhibitors | 690 tested, 22% active | AID 1508646; active = clear falling dose curves in both reporters; inconclusive = both reporters move, but less clearly or upward; inactive = either reporter flat; the % is the FLuc reporter signal; note: potency is the fitted concentration of half-maximal effect
PMP22 prot conf: rat PMP22 protein level modulation, confirmatory | shares compounds with PMP22 txn | S16 Schwann cells Pmp22-HiBiT, luminescence, 48 h | Potency, µM (highest dose often 27.9 µM), inactives show top-dose activity change, negative = inhibition, hits mostly inhibitors | 95 tested, under 10 active
Target sequence (P25094 whole entry, looked up): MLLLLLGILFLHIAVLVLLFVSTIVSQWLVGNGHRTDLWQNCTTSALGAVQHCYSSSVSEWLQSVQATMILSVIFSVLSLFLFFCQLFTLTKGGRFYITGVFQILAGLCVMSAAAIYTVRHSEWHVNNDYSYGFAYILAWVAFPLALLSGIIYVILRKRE
Starred values were filed as active, the others as inactive; [ ] = another dose, or the depositor's remark. Unless noted, calls come from the whole dose curve; as a rule, active = well fitted curve in the direction sought with a large enough effect; inconclusive = small, poorly fitted or top-dose-only effect, or another doubt; inactive = no such curve, though single readings can be large; an effect the other way counts as inactive or inconclusive.

How did COc1cc(C2c3c(oc4ccccc4c3=O)C(=O)N2Cc2ccccc2Cl)ccc1O (stereo not drawn) do in these assays?
SKOV3 invasion: 10%; mTORC1 inh: 3%; S16 viability: 3%; PMP22 txn: 11µM*; NLuc sat counter: -9%; NLuc Km counter: -4%; FLuc ctr PMP22: 4%; S16 F2sN tox cnf: -8%; PMP22 txn conf: inconclusive

How did COc1ccc(N2CCN(C(=O)c3cccc(-n4c(C)nc5cccnc54)c3)CC2)cc1 do in these assays?
SKOV3 invasion: -6%; mTORC1 inh: -12%; S16 viability: -18%; PMP22 txn: inconclusive

What do the screens show for `Cc1c(C(=O)Nc2ccccc2Br)oc2ccc(S(=O)(=O)N3CCCCC3)cc12`?
SKOV3 invasion: 7%; mTORC1 inh: 10%; S16 viability: 3%; PMP22 txn: inconclusive; NLuc sat counter: -1%; NLuc Km counter: 8%; FLuc ctr PMP22: 3%; S16 F2sN tox cnf: -7%; PMP22 txn conf: inconclusive

Results for Cn1nc(C(=O)NCc2ccc(Cl)cc2)c2c1-c1ccccc1S(=O)(=O)C2 ?
SKOV3 invasion: -6%; mTORC1 inh: 9%; S16 viability: inconclusive; PMP22 txn: 15µM*; NLuc sat counter: -9%; NLuc Km counter: -17%; FLuc ctr PMP22: 0%; S16 F2sN tox cnf: 2%; PMP22 txn conf: inconclusive

How did Clc1ccc2ncc(-c3cccc(NC4CNC4)n3)n2c1 do in these assays?
SKOV3 invasion: 20%

Results for O=C(CSc1ncc2c(n1)-c1ccccc1N(Cc1ccc(F)cc1)S2(=O)=O)NCCc1ccccc1 ?
SKOV3 invasion: 2%; mTORC1 inh: 3%; S16 viability: 4%; PMP22 txn: 18µM*; NLuc sat counter: -1%; NLuc Km counter: 2%; FLuc ctr PMP22: 7%; S16 F2sN tox cnf: inconclusive; PMP22 txn conf: inconclusive

What do the screens show for `Cc1[nH]c2ccccc2c1CCNCc1ccc(C=CC(=O)NO)cc1`?
SKOV3 invasion: 17%

Results for CC(C)c1c(C(=O)Nc2ccccc2)c(-c2ccccc2)c(-c2ccc(F)cc2)n1CC[C@H](O)C[C@@H](O)CC(=O)O ?
SKOV3 invasion: -19%

Results for COc1ccccc1CNc1nc2c(S(=O)(=O)c3ccc(C)c(C)c3)nnn2c2ccc(Cl)cc12 ?
SKOV3 invasion: 5%; mTORC1 inh: 0%; S16 viability: 2%; PMP22 txn: 6.3µM*; NLuc sat counter: -1%; NLuc Km counter: -1%; FLuc ctr PMP22: -2%; S16 F2sN tox cnf: 22µM*; PMP22 txn conf: 7.7µM*

What do the screens show for `COc1ccc(N2CCN(c3c4c(nc5nncn35)CCC4)CC2)cc1`?
SKOV3 invasion: 2%; mTORC1 inh: inconclusive; S16 viability: -26%; PMP22 txn: 13µM*; NLuc sat counter: inconclusive; NLuc Km counter: 0%; FLuc ctr PMP22: -8%; S16 F2sN tox cnf: -8%; PMP22 txn conf: inconclusive

Results for CCCCN(Cc1cc2ccccc2[nH]c1=O)C(=O)c1cccc(Cl)c1 ?
SKOV3 invasion: -9%; mTORC1 inh: 4%; S16 viability: 0%; PMP22 txn: 20µM*; NLuc sat counter: inconclusive; NLuc Km counter: inconclusive; FLuc ctr PMP22: 3%; S16 F2sN tox cnf: inconclusive; PMP22 txn conf: -12%

How did COc1cccc(NC(=O)CCCn2c(=O)c3cccn3c3cccnc32)c1 do in these assays?
SKOV3 invasion: inactive; mTORC1 inh: 3%; S16 viability: 0%; PMP22 txn: inconclusive; NLuc sat counter: inconclusive; NLuc Km counter: inconclusive; FLuc ctr PMP22: 0%; S16 F2sN tox cnf: 4%; PMP22 txn conf: inconclusive

Results for CCc1ccc(Oc2nc3c(C)cccn3c(=O)c2/C=C(\C#N)c2nc3ccccc3[nH]2)cc1 ?
SKOV3 invasion: inconclusive; mTORC1 inh: inconclusive; S16 viability: 14%; PMP22 txn: -16%

How did Clc1cccc(-c2nnnn2Cc2cccnc2)c1Cl do in these assays?
SKOV3 invasion: -20%

Results for COc1ccc(CNC(=O)CCCn2c(=O)c3cccn3c3cccnc32)cc1 ?
SKOV3 invasion: 3%; mTORC1 inh: 1%; S16 viability: 9%; PMP22 txn: inconclusive

Results for S=C(NCc1ccc2c(c1)OCO2)N1CCN(c2ncnc3c2oc2ccccc23)CC1 ?
SKOV3 invasion: -9%[92.2 µM]

How did CC(C)n1cnc2c(NCCc3ccc(O)cc3)nc(-c3csc4ccccc34)nc21 do in these assays?
SKOV3 invasion: -72%

Results for CC(NC(=O)c1ccc(Nc2nc3ccccc3n3nnnc23)cc1)c1ccccc1 (stereo not drawn) ?
SKOV3 invasion: -19%; mTORC1 inh: -12%; S16 viability: inconclusive; PMP22 txn: -37%

How did CCc1ccccc1NC(=O)Cn1c(=O)n(Cc2ccc3c(c2)OCO3)c(=O)c2ccc(C(=O)NC3CCCCC3)cc21 do in these assays?
SKOV3 invasion: -11%; mTORC1 inh: 0%; S16 viability: 12%; PMP22 txn: 12µM*; NLuc sat counter: 1%; NLuc Km counter: 5%; FLuc ctr PMP22: 4%; S16 F2sN tox cnf: -29%; PMP22 txn conf: 11µM*

How did Cc1c(C(=O)Nc2ccccc2Br)oc2ccc(S(=O)(=O)N3CCOCC3)cc12 do in these assays?
SKOV3 invasion: 0%; mTORC1 inh: 10%; S16 viability: 21%; PMP22 txn: inconclusive
